The source made the active and inactive calls. Calls follow the shape of the dose curve; as a rule, active = well fitted activation curve with a large enough effect in the repeat runs; inconclusive = weak or mixed curves; inactive = flat fitted curve, though single readings scatter.
These compounds were tested against KiSS-1 receptor (Homo sapiens) (UniProt Q969F8) (assay: Human kisspeptin (KISS1R) small molecule agonists, calcium flux assay in KISS1R-HEK293 cells (AID 1920064)). Settings: KISS1R-HEK293, calcium flux fluorescence, agonist; series mostly up to 76.8 µM; activation: at the top concentration.
Description: National Center for Advancing Translational Sciences [NCATS]
Division of Preclinical Innovation [DPI]
U.S. Environmental Protection Agency [EPA]
National Institutes of Environmental Health Sciences [NIEHS]
National Toxicology Program [NTP]
U.S. Food and Drug Administration [FDA]
Kisspeptin and its receptor KISS1R play key roles in mammalian reproduction due to their involvement in the onset of puberty and control of the hypothalamic-pituitary-gonadal axis such as regulates GnRH release from the hypothalamus. The kisspeptin/KISS1R system also plays a direct role in peripheral organs (including the ovary, testis, uterus, and placenta) and is implicated in reproductive diseases such as miscarriage and polycystic ovary syndrome (PCOS). Abnormal KISS1R activity is associated with abnormal puberty, infertility, endometriosis, and hormone-dependent tumors. The KISS1 receptor (KISS1R, also called GPR54), a G-protein-coupled receptor (GPCR), acts (through phospholipase C) to increase intracellular inositol trisphosphate and then release intracellular calcium stores. Cell-based KISS1R-HEK293 assay is using HEK293 cells that have been genetically engineered to express the human KISS1R, which activity can be measured by calcium signaling. A compound/drug can activate (agonist) KISS1R that can be monitored by levels of intracellular calcium.
KISS1R-HEK293 cells developed by Codex Corp contain human KISS1R gene, which was stably integrated into HEK 293 cells. The compound activation can be detected by fluorescence intensity via calcium flux assay. This cell line has been used to screen the Tox21 10K compound library to identify agonists of KISS1R.
KISS1R-Hek293 cells were dispensed at 1500 cells/4uL/well in 1536-well black wall/clear bottom plates using a multidrop dispenser. After the assay plates were incubated at a 37 C/5% CO2 incubator for 18 hours, 4 microL of Calcium Dye Solution was added to each well. The plates were incubated at 37 C for 1 hour. And then 23 nL of compounds dissolved in DMSO, positive controls, or DMSO only was transferred to the assay plate by a pin tool station. The fluorescence intensity in the plates was measured using FDSS 7000EX kinetic plate reader with a filter set of Ex/Em=480/540 for 3 min at 1 sec intervals. Each test compound was measured at 15 concentrations and in triplicates.
% is scaled to controls: 0 for no effect and ±100 for the full control effect.

Sequence of KiSS-1 receptor (Homo sapiens) (Q969F8 whole entry, looked up): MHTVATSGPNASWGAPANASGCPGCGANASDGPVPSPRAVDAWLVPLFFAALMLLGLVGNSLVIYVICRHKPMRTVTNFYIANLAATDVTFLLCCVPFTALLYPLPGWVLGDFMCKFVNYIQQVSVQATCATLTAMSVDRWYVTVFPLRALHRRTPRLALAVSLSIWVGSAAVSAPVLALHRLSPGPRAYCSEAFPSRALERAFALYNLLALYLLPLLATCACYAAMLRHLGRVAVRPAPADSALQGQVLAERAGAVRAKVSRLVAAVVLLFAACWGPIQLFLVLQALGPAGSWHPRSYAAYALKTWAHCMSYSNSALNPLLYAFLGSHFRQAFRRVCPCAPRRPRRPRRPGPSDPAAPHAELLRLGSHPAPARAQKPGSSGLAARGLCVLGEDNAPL

SMILES | activation
c1ccc(C(O[C@H]2CCCN(CCc3ccc4c(c3)OCO4)C2)c2ccccc2)cc1 | 3.19% [at 35.3 µM] (inactive)
CCC(CO)(CO)COCC(CC)(CO)CO | -4.25% (inactive)
Oc1cn2c(n1)Nc1ccc(Cl)c(Cl)c1C2 | 1.57% [at 15.8 µM] (inactive)
CNc1c2c(nn1C)CCCC2 | -1.21% [at 35.3 µM] (inactive)
CCCCCCCCCCCCCCN(C)C | 2.68% [at 15.8 µM] (inactive)
CCC(=O)c1cccc(Cl)c1 | -2.02% (inactive)
O=C(/C=C/c1ccc(O)c(O)c1)O[C@@H]1C[C@](O)(C(=O)O)C[C@@H](O)[C@H]1O | -0.164% (inactive)
O=[N+]([O-])c1cc(Cl)c(Cl)c(Cl)c1Cl | 3.71% (inactive)
Nc1cc(C(F)(F)F)ccc1S | 1.38% [at 35.3 µM] (inactive)
O=C(O)c1c(O)c(-c2ccccc2)nc2ccccc12 | 3.5% [at 35.3 µM] (inactive)
CCCCOCCOC(=O)COc1cc(Cl)c(Cl)cc1Cl | -1.14% (inactive)
C=C[Si](C)(C)O[Si](C)(C)C=C | -0.069% (inactive)
CN1CCN(C2=Nc3ccccc3Sc3ccc(Cl)cc32)CC1 | -1.18% [at 35.3 µM] (inactive)
C[N+](C)(C)CCOC(=O)CCC(=O)OCC[N+](C)(C)C | 2.54% [at 35.3 µM] (inactive)
O=C(O)CCC(=O)OC[C@@H](NC(=O)C(Cl)Cl)[C@H](O)c1ccc([N+](=O)[O-])cc1 | -0.378% [at 35.3 µM] (inactive)
CCCCCCCCCCCc1ccccc1 | -2.03% (inactive)
CO/N=C(\C(=O)N[C@@H]1C(=O)N2C(C(=O)O)=C(CSc3nc(=O)c(O)nn3C)CS[C@H]12)c1csc(N)n1 | -0.516% [at 35.3 µM] (inactive)
CC(=O)CC(c1ccc([N+](=O)[O-])cc1)c1c(O)c2ccccc2oc1=O (stereo not given) | 0.114% [at 35.3 µM] (inactive)
CCCCC/C=C/CC(=O)OC | 2.43% (inactive)
CCCCCCCCCCCC[N+](C)(C)CCCCCCCCCCCC | 0.124% (inactive)

SMILES | activation
CCCCS | -2.67% (inactive)
O=C1c2ccccc2C(=O)C1c1nc2ccccc2c(Br)c1O | -0.891% (inactive)
Cc1cn[nH]c1 | 2.61% [at 35.3 µM] (inactive)
Cc1ccc(N)nc1 | -0.946% (inactive)
CCNS(=O)(=O)c1ccc(C)cc1 | -2.09% (inactive)
CCCCC(=O)O[C@]1(C(=O)CO)[C@H](C)C[C@H]2[C@@H]3CCC4=CC(=O)C=C[C@]4(C)[C@@]3(F)[C@@H](O)C[C@@]21C | 1.06% [at 35.3 µM] (inactive)
Nc1ccc(Cl)c([N+](=O)[O-])c1 | 1.23% (inactive)
CCCCCN(CCCCC)C(=O)C(CCC(=O)O)NC(=O)c1ccc(Cl)c(Cl)c1 (stereo not given) | 2.34% [at 35.3 µM] (inactive)
CC(C=O)Cc1ccc(C(C)C)cc1 (stereo not given) | 1.03% (inactive)
Cc1ccccc1C(=O)O | -2.96% (inactive)
C=C(C)C(=O)OCCN(CC)CC | -1.96% (inactive)
CCN(CC)CCOC(=O)C1(c2ccccc2)CCCC1 | 6.78% [at 35.3 µM] (inactive)
Cn1cnc2ncnc(N)c21 | 1.36% [at 35.3 µM] (inactive)
CN1CCC(=C2c3ccccc3CC(=O)c3sccc32)CC1 | 0.159% [at 35.3 µM] (inactive)
CCCCC/C=C/CC1CC(=O)OC1=O (stereo not given) | 0.0476% (inactive)
O=C(O)c1ccc2cc(O)ccc2c1 | 17.8% (inactive)
CCCCN1CCCC[C@H]1C(=O)Nc1c(C)cccc1C | 0.517% [at 35.3 µM] (inactive)
NS(=O)(=O)c1cc(-c2nn[nH]n2)c(NCc2cccs2)cc1Cl | -2.46% [at 35.3 µM] (inactive)
NC(=O)CC[C@@H](N)C(=O)O | -0.26% [at 35.3 µM] (inactive)
OCCCCC(O)CO (stereo not given) | -2.38% (inactive)

Reference: PubChem BioAssay (Tox21)
